Measured values as given in ChEMBL document CHEMBL3988442, “University of Dundee, Small-Polar-MMV Screening Library” (2021).
For some of these results: Results with a measured potency or affinity are listed apart.

Experiments:
Set-up in all cases: scale not given: direction of the effect not stated beside the values
[1] = target: Protein translocase subunit SecA (Escherichia coli (strain K12)) (UniProt P10408); experiment: Assay to Identify E. coli SecA ATPase Inhibitors; assay type: functional; conditions: 30 µM
Sequence of Protein translocase subunit SecA (Escherichia coli (strain K12)) (P10408 whole entry): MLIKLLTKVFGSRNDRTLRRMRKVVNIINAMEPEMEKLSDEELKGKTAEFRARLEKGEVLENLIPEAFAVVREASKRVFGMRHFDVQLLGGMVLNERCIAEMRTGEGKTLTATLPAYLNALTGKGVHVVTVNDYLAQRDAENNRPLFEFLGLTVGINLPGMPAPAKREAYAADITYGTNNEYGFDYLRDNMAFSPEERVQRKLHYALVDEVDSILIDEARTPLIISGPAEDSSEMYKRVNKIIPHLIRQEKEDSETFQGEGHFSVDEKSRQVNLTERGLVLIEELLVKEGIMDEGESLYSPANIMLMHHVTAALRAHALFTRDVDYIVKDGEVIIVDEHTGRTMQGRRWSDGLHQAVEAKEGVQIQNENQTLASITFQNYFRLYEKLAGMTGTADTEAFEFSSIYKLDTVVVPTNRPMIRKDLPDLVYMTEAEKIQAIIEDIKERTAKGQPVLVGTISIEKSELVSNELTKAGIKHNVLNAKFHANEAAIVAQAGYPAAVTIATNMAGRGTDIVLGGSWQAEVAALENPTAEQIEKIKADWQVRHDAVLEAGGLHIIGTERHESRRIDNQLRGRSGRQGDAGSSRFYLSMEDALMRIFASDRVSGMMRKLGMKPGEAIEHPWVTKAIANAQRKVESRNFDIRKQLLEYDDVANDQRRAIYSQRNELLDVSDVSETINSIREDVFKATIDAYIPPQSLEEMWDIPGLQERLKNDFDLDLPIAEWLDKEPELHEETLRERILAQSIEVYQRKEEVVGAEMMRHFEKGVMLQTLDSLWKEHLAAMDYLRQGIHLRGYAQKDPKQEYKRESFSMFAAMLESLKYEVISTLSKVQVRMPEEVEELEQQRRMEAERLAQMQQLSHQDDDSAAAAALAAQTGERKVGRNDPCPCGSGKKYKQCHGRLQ

[2] = target: T1, Ubiquitin-activating enzyme e1, putative (Leishmania donovani (strain BPK282A1)) (UniProt E9BSI1); experiment: Leishmania donovani Ubiquitin Activating Enzyme (LdE1); assay type: functional; conditions: 30 µM
T1 sequence (whole entry): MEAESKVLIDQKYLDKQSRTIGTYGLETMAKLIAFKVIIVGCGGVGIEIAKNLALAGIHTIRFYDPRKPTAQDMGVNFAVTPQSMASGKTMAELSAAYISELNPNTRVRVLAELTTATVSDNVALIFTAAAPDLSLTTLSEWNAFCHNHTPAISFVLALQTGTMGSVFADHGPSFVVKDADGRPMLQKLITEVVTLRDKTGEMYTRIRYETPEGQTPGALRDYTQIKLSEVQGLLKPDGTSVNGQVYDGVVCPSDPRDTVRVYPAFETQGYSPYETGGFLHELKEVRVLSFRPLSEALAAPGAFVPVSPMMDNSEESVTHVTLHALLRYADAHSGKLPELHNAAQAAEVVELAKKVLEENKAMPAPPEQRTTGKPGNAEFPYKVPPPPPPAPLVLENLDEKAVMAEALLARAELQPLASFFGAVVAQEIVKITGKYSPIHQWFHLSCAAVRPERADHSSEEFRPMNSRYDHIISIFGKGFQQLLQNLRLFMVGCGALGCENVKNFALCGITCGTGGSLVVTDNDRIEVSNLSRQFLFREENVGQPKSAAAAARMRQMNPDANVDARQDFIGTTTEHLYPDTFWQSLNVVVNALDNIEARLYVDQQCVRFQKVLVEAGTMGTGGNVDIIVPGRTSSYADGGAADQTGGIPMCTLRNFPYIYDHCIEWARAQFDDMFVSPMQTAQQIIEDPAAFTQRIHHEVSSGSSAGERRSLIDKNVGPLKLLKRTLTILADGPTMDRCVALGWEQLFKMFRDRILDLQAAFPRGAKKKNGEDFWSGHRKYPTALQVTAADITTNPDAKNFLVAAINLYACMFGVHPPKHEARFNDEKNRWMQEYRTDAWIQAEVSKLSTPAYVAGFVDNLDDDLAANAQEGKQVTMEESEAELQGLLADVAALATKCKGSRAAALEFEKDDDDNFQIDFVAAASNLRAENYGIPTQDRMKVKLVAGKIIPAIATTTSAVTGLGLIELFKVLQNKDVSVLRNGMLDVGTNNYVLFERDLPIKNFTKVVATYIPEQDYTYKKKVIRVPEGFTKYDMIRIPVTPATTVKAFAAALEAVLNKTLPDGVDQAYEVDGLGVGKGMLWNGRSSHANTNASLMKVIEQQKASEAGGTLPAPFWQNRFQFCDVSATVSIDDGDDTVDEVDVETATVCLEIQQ

[3] = target: AMP-activated protein kinase, AMPK (Homo sapiens) (UniProt P54646+O43741+P54619+Q9UGJ0+Q9Y478+Q13131+Q9UGI9); experiment: AMP-dependent Kinase enzyme assay. An in vitro enzyme assay that detects ADP turnover that is directly proportional to AMPK activity. This uses naive AMPK that is activated during the assay with MK-8722; assay type: functional; conditions: 30 µM
[4] = target: Sialic acid-binding Ig-like lectin 9 (Homo sapiens) (UniProt Q9Y336); experiment: Hs-Siglec9 ALPHAscreen SOP 20170721; conditions: 10 µM
Sequence of Sialic acid-binding Ig-like lectin 9 (Homo sapiens) (Q9Y336 whole entry): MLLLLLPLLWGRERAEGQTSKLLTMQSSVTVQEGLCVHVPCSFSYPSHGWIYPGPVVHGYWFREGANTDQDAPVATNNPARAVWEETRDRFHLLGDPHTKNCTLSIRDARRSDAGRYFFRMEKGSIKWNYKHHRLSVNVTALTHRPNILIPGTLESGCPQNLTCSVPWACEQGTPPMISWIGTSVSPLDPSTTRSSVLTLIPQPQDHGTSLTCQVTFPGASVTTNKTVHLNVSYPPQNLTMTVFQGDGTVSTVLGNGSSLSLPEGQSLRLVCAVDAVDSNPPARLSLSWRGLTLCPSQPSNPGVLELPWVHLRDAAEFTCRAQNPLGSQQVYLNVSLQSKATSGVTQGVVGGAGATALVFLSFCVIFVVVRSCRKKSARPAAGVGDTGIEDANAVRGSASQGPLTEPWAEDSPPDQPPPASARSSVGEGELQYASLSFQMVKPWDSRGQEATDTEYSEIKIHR

[5] = test system: Trypanosoma cruzi; experiment: Trypanosoma cruzi phosphomannomutase and mannose-1-phosphate guanylyltransferase assay; assay type: functional; conditions: 10 µM
[6] = target: T2, Arginase-2, mitochondrial (Homo sapiens) (UniProt P78540); experiment: in vitro enzyme assay to detect the production of urea directly proportional to the activity of Arginase II; assay type: functional; conditions: 33.3 µM; also: in the data most compounds retested in dose-response had high values
T2 sequence (whole entry): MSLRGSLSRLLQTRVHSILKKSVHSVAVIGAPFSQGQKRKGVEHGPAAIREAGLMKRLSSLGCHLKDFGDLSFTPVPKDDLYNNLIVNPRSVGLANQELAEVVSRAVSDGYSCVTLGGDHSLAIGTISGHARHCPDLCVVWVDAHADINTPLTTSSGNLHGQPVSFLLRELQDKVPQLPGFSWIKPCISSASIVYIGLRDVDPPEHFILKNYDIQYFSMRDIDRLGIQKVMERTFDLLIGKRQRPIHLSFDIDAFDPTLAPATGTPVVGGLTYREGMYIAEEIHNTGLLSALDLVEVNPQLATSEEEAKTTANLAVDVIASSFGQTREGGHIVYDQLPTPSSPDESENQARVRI

[7] = target: T3, Proteasome subunit beta (Trypanosoma cruzi) (UniProt O96673); experiment: Trypanosoma cruzi proteasome chymotrypsin-like activity (TcProtChymo) assay.; also: in the data most compounds retested in dose-response had high values; assay type: functional; conditions: 9.37 µM
T3 sequence (whole entry): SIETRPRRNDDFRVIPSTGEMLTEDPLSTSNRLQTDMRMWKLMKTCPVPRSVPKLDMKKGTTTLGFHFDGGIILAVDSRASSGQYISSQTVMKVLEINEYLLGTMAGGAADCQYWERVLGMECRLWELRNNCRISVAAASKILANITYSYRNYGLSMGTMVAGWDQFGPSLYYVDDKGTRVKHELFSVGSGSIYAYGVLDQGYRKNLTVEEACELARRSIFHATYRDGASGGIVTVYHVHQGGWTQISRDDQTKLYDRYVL

[8] = organism: Homo sapiens; experiment: To identify inhibition of the IFN signalling (Jak-Stat) pathway via expression of an eGFP reporter gene under the control of an IFN-stimulated response element (ISRE) containing MxA promoter.; assay type: functional; conditions: 30 µM
[9] = target: T4, Tyrosyl-tRNA synthetase, putative (Trypanosoma cruzi (strain CL Brener)) (UniProt Q4DSP6); experiment: Trypanosoma cruzi tyrosyl tRNA synthetase (TcYRS) _High Tyrosine SOP; assay type: functional; conditions: 30 µM; also: in the data most compounds retested in dose-response had high values
T4 sequence (whole entry): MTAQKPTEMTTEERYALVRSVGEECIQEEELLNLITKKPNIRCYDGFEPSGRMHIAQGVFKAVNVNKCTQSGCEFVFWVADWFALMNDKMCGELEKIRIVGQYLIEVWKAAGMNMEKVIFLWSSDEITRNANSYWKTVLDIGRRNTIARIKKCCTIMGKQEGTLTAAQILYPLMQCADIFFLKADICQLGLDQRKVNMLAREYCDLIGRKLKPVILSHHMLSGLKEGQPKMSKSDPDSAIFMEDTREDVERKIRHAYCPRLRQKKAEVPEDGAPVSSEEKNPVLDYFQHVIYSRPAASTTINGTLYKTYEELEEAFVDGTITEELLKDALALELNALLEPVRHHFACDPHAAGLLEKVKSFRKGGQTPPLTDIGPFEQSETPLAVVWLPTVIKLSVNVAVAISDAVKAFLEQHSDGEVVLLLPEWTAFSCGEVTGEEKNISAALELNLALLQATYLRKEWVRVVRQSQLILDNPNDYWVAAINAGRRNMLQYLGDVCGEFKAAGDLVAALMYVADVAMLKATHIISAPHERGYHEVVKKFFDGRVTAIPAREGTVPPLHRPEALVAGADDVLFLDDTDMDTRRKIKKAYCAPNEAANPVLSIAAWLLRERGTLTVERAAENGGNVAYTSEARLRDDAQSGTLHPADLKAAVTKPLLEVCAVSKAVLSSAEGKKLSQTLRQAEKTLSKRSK

[10] = target: T4, Tyrosyl-tRNA synthetase, putative (Trypanosoma cruzi (strain CL Brener)); experiment: Trypanosoma cruzi tyrosyl tRNA synthetase (TcYRS) SOP; assay type: functional; conditions: 30 µM
[11] = target: Chromo domain-containing protein 1 (Saccharomyces cerevisiae (strain ATCC 204508 / S288c) (Baker's yeast)) (UniProt P32657); experiment: ScCHD-1 Enzyme Inhibition Assay; assay type: functional; conditions: 30 µM; also: in the data most compounds retested in dose-response had high values
Sequence of Chromo domain-containing protein 1 (Saccharomyces cerevisiae (strain ATCC 204508 / S288c) (Baker's yeast)) (P32657 whole entry, the tested form may be a part): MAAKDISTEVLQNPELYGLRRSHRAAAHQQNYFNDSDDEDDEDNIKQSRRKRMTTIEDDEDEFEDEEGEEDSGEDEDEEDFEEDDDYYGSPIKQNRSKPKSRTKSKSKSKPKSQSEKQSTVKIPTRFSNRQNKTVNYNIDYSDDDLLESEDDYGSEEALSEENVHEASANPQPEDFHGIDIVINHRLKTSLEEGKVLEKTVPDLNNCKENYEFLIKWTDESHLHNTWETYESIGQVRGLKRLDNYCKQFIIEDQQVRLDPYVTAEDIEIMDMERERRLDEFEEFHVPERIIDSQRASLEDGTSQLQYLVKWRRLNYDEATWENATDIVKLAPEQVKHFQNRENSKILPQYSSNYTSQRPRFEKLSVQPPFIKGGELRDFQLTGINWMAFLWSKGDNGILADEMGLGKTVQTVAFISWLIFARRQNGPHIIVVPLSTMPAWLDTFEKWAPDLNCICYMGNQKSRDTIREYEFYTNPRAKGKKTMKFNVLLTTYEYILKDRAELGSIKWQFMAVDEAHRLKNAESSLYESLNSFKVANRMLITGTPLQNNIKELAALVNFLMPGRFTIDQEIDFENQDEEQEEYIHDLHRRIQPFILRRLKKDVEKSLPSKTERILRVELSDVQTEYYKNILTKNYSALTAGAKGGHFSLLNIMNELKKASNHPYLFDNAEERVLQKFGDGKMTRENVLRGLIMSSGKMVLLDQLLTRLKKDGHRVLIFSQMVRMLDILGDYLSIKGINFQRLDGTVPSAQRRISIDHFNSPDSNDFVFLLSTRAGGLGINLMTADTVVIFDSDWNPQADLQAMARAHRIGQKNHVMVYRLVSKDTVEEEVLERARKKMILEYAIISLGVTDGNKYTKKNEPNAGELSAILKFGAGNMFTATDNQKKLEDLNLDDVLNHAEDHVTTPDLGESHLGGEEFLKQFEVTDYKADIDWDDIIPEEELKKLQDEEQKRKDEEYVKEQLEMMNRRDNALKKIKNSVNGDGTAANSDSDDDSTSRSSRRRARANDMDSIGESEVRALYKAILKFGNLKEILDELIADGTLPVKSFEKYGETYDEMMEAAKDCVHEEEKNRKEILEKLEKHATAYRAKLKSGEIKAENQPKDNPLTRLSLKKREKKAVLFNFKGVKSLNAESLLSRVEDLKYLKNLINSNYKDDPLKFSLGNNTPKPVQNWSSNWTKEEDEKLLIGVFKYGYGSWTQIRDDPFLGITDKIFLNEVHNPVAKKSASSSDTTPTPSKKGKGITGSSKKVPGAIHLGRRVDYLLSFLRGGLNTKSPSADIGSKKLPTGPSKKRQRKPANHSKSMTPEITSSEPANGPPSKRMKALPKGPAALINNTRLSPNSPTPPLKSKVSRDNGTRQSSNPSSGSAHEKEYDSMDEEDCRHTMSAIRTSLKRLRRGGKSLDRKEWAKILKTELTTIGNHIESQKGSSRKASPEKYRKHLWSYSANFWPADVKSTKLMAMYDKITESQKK

Row | SMILES | Percent Effect [1] [%] | Percent Effect [2] [%] | Percent Effect [3] [%] | Percent Effect [4] [%] | Percent Effect [5] [%] | Percent Effect [6] [%] | Percent Effect [7] [%] | Percent Effect [8] [%] | Percent Effect [9] [%] | Percent Effect [10] [%] | Percent Effect [11] [%]
1 | Fc1cnc(N2C[C@H]3CCC[C@@]3(COc3ccccn3)C2)nc1 | -1.64 | 1.33 | 6.16 | 4.78 | -3.93 | -1.94 | 10.5 | -10.5 | 5.29 | 2.56 | -5.06
2 | COCC1CC2(CCN(C(=O)c3cccc(C)c3)CC2)CO1 (stereo not given) | -0.162 | 5.2 | 3.05 | 6.28 | -1.68 | -1.94 | 1.74 | -8.87 | -3.17 | -3.85 | -5.05
3 | CC(=O)N1CCC(Cc2cnc(-c3c(C)n[nH]c3C)cn2)C1 (stereo not given) | -5.08 | 0 | 10 | -2.02 | 1.97 | 0.233 | 4.67 | -10.8 | 3.19 | 1.28 | 0.0811
4 | Cc1cnn(CCNCc2cccnc2)c1 | -3.48 | -11.4 | 6.23 | 2.04 | -2.36 | 1.5 | 8.92 | 16.9 | 2.08 | 7.59 | -6.41
5 | Cc1oc(C)c(C(=O)NCc2cccnc2N(C)C)c1C | -1.52 | 13.2 | 4.37 | -11.8 | -3.57 | -1.53 | 5.35 | -12.2 | 1.47 | 12.2 | -9.19
6 | CCOc1ccc(Cl)c(C(=O)N2CCN(CCO)CC2)n1 | -5.67 | 10.4 | -0.195 | 9 | -3 | 0.356 | 4.05 | 5.42 | 4.85 | 9.76 | -4.45
7 | CC(C)c1nn(C)c(Cl)c1CNCC(O)c1cccc(F)c1 (stereo not given) | -7.69 | 5.2 | -1.22 | -3.98 | 7.35 | -2.32 | 15.8 | 4.38 | 7.62 | 30.6 | -7
8 | Fc1ccc(-c2nnc(CN3CCOC(Cn4cncn4)C3)o2)cc1 (stereo not given) | -6.46 | 0 | 1.39 | -4.51 | -2.62 | 3.56 | -2.37 | 19.6 | 0.971 | -14.6 | -2.35
9 | O=C(CCn1cnnc1)N1CCCC(c2ncc[nH]2)C1 (stereo not given) | 1.63 | 5.48 | 11.6 | 0.524 | -6.27 | 2.27 | 8.52 | 6.13 | 3.23 | 12.5 | -7.06
10 | COc1ccc(Br)c(C(=O)N2CCC(c3n[nH]c(C4CC4)n3)CC2)c1 | -4.1 | 16.5 | 1.39 | 2.29 | 0.513 | -3.23 | 11.8 | 4.22 | 4.17 | 25.3 | -27.6
11 | NC(=O)CN1CC2(CCC1=O)CCN(Cc1cc(F)ccc1Cl)CC2 | -3.36 | 16 | -3.98 | 13.3 | 7.5 | 5.73 | 18 | 8.19 | 3.83 | 18.5 | -5.6
12 | O=C1N(c2cccc(Cl)c2)Cc2nc(=O)n(Cc3cccc(F)c3)n21 | -2.59 | -1.33 | 3.81 | 5.37 | -4.71 | -10.4 | 6.1 | 7.11 | -1.06 | 2.56 | -8.79
13 | O=C(c1cc(=O)[nH]c(=O)[nH]1)N1CCCCC1c1nc2cc(F)ccc2[nH]1 (stereo not given) | -4.1 | 1.39 | 2.15 | -1.84 | 1.07 | 3.97 | 6.14 | -12.1 | 3.16 | 7.69 | -2.87
14 | CCCS(=O)(=O)N1CCOCC2(CCN(c3ccccn3)C2)C1 (stereo not given) | -1.74 | 1.33 | -1.28 | 4.69 | -6.88 | 1.58 | 3.88 | 3.94 | -3.17 | 5.13 | -4.27
15 | Cc1nc(C)n(CC2CCCN(CCc3ccccn3)C2)n1 (stereo not given) | -8.02 | 13.9 | -5.61 | -6.83 | 2.36 | -1.07 | 1.2 | 3.25 | 3.12 | 15.2 | -36.4
16 | Cc1noc(C)c1CN1CC2(CCN(C(=O)c3c[nH]cn3)C2)CC1=O (stereo not given) | -0.0681 | 13.3 | -2.8 | 13.2 | -3.48 | -49.3 | 17.8 | -2.42 | 2.08 | 17.5 | -4.57
17 | CN(CCCC#N)C1CCCN(Cc2noc(C3CC3)n2)C1 (stereo not given) | -1.64 | 15.3 | -17 | 7.77 | 0.68 | 5.74 | 12.8 | -4.02 | 4.21 | 7.69 | -5.25
18 | Cn1c(C(=O)N2CCC(C(=O)N3CCCC3)CC2)c(Cl)c2ccccc21 | -4.1 | 5.33 | -1.92 | 6.11 | 2.82 | 2.6 | 25.5 | 0.0464 | 8.2 | 13.6 | -6.83
19 | O=C(c1cccs1)N1CCC(Cn2nc(-c3ccco3)ccc2=O)CC1 | 0.0559 | 6.76 | 15.8 | 0.867 | -6.92 | 3.02 | 26.8 | 13.6 | 10.8 | 14.3 | 1.29
20 | CN(C)CC1CSCCCN1C(=O)c1ccc(C(C)(C)C)cc1 (stereo not given) | 2.6 | 2.6 | 2.24 | 1.48 | -5.23 | 7.1 | 1.39 | 1.95 | 6.35 | 16.7 | -4.54
